# Assay results reported in article PMC10668032, “Altered binding affinity of SIX1-Q177R correlates with enhanced WNT5A and WNT pathway effector expression in Wilms tumor”.
# Whole data set: some 33,000 sequences, median “e-score” near -0.053, cut for the highest 2% near 0.38. Shown is part of a subset that was picked to be rich in the highest values.
# Target: T1, SIX1 homeodomain (reference allele) (human, UniProt Q15475 108-198)
# T1 sequence: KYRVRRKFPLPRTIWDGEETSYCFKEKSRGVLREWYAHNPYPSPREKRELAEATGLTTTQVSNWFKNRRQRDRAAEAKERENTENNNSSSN
# Experiment: universal protein binding microarray; Universal all-10-mer PBM (8x60K, AMADID 030236), 300 nM GST-tagged protein, Alexa Fluor 488 anti-GST; buffer, salt, pH and temperature not stated (as in Berger); high values mean tight binding
# Conditions: protein: ivt; tags: N-terminal GST; dsDNA, one strand shown
# Summary of the method: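 Binding of GST-tagged homeodomains is given as 8-mer E-scores from the Universal PBM Analysis Suite. The proteins were produced by in vitro transcription/translation, quantified by anti-GST western blot against a recombinant GST standard curve, and applied in duplicate at 300 nM final concentration to universal 'all 10-mer' protein binding microarrays (8×60K format).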
row,Sequence,binding signal [E-score]
1,GTAGGATA,0.355 ± 0.00663
2,CTATCGAG,0.157 ± 0.0365
3,ATAGCTAC,0.163 ± 0.0342
4,GGTGTCAA,0.45408 ± 0.000177
5,CGGGACAC,0.153 ± 0.0127
6,CACTAATA,0.215 ± 0.00278
7,CGCTGATA,0.325 ± 0.0672
8,TCCATACA,0.166 ± 0.0645
9,ACAGATAC,0.341 ± 0.00624
10,TATCTAGA,0.189 ± 0.00564
11,ATCGGTTG,0.238 ± 0.008
12,AGGATACA,0.337 ± 0.0073
13,CGGTGTAG,0.297 ± 0.025
14,GCGTATAA,0.16 ± 0.104
15,GGATACAC,0.405 ± 0.0186
16,GTATTTAA,0.172 ± 0.0151
17,AACGTATA,0.167 ± 0.109
18,CATATCGC,0.424 ± 0.0197
19,GGTGATAA,0.154 ± 0.0176
20,ATCGCGAT,0.334 ± 0.0159
21,AGACGGGA,0.2 ± 0.0154
22,ACCCGATC,0.372 ± 0.0497
23,GATCCCTA,0.3831 ± 0.000778
24,CAAGGATA,0.342 ± 0.00822
25,CATCCTGA,0.169 ± 0.0388
26,ACGTATCA,0.474 ± 0.0189

row,Sequence,binding signal [E-score]
1,CGATACTC,0.45435 ± 0.000368
2,CAGATCAG,0.353 ± 0.0153
3,ACACGGGT,0.23 ± 0.0432
4,GATATTTA,0.157 ± 0.127
5,GTCCGATA,0.331 ± 0.0437
6,GAAATATC,0.262 ± 0.0623
7,GACACTCC,0.258 ± 0.0239
8,CAGTGTAG,0.161 ± 0.0252
9,AGTATTAA,0.233 ± 0.112
10,GGATATAC,0.406 ± 0.0168
11,ATCACACG,0.256 ± 0.0276
12,TGAAACCA,0.163 ± 0.0347
13,AGTATTAC,0.188 ± 0.0763
14,TATCGTAA,0.296 ± 0.0233
15,GCCGGATA,0.409 ± 0.0137
16,ATCGAAGG,0.179 ± 0.0692
17,ATATCACG,0.456 ± 0.0263
18,GATAGCCC,0.303 ± 0.0137
19,AATCCCTA,0.185 ± 0.0203
20,AGTTAATC,0.182 ± 0.0377
21,AGAGGTAT,0.399 ± 0.0394
22,GGGAGATA,0.3342 ± 0.000849
23,GTATTAGA,0.237 ± 0.0563
24,CATACCGG,0.166 ± 0.0474
25,CCTACACC,0.163 ± 0.0313
26,AGGATATC,0.466 ± 0.0183

row,Sequence,binding signal [E-score]
1,AAGGATCC,0.35 ± 0.0205
2,ATATCGGC,0.394 ± 0.011
3,AGCCTATC,0.192 ± 0.0162
4,TATTATGA,0.207 ± 0.134
5,ATCATTAG,0.281 ± 0.0368
6,GGGGATAC,0.44 ± 0.0287
7,AGACCCCG,0.23 ± 0.085
8,ATTATCTC,0.203 ± 0.126
9,ATACTTGC,0.215 ± 0.0473
10,CATTATAC,0.28 ± 0.0245
11,ACACCCCG,0.353 ± 0.0394
12,ATATCTCG,0.378 ± 0.0423
13,ACCGATCG,0.272 ± 0.0437
14,ATATCTAA,0.316 ± 0.0663
15,CCTCGAGG,0.197 ± 0.043
16,AGCTGATA,0.357 ± 0.0301
17,AGATAGGA,0.175 ± 0.0479
18,CGGATTCC,0.247 ± 0.00447
19,GATCCGCC,0.427 ± 0.0138
20,ATATGCCC,0.339 ± 0.0543
21,CGGTGTAA,0.257 ± 0.00735
22,ATTGATCC,0.406 ± 0.0164
23,ACGGATGA,0.211 ± 0.0174
24,ATCAAACC,0.261 ± 0.00716
25,GAGTATCC,0.4205 ± 0.00087
26,TACAAGTA,0.162 ± 0.0274

row,Sequence,binding signal [E-score]
1,AAAATCCG,0.175 ± 0.0497
2,CGACTATC,0.246 ± 0.0396
3,ATACCCAA,0.401 ± 0.0166
4,ATCAGGAA,0.165 ± 0.0245
5,ATATCGAA,0.393 ± 0.0367
6,CTATCTAC,0.24 ± 0.0207
7,GATCGCAA,0.242 ± 0.0198
8,GAGATATC,0.442 ± 0.0368
9,ATCGTAGA,0.193 ± 0.0118
10,GATCAAGC,0.312 ± 0.00728
11,AGAGTGAG,0.172 ± 0.0561
12,AACGCATA,0.203 ± 0.0681
13,AACGATCT,0.176 ± 0.00697
14,GGAGATCC,0.374 ± 0.0453
15,CGACACTC,0.177 ± 0.0347
16,ATATCCTG,0.394 ± 0.0206
17,ATCGATCG,0.256 ± 0.037
18,GACGTCTC,0.163 ± 0.0364
19,GATATATC,0.441 ± 0.0284
20,ATAGGGTG,0.161 ± 0.00687
21,AGGTATAG,0.262 ± 0.0777
22,GATCCCGA,0.377 ± 0.0296
23,ATACTTCC,0.241 ± 0.0829
24,AGATAGCT,0.178 ± 0.0771
25,ATCAGATG,0.319 ± 0.0136
26,CCGTGATA,0.348 ± 0.0248

row,Sequence,binding signal [E-score]
1,CTATCGTC,0.163 ± 0.0581
2,CAATACCA,0.375 ± 0.0246
3,ACGGATCG,0.354 ± 0.0265
4,GACGACAC,0.164 ± 0.00255
5,ATCTAGCC,0.18 ± 0.0214
6,CACGATAG,0.245 ± 0.0038
7,ACAATACC,0.318 ± 0.028
8,CCTCTAGA,0.158 ± 0.0403
9,ACCGGTAT,0.37 ± 0.0044
10,ATCTAGGG,0.187 ± 0.0244
11,CGGATAGC,0.382 ± 0.00849
12,AGATCAAG,0.232 ± 0.0888
13,GAGTATTA,0.261 ± 0.103
14,GATAATCC,0.34 ± 0.0479
15,CGGATACA,0.446 ± 0.0132
16,CAACTATC,0.168 ± 0.0786
17,ACTATCTG,0.178 ± 0.0443
18,CATATATG,0.23 ± 0.0477
19,GATATCCC,0.487 ± 0.00837
20,GGATCCCA,0.37 ± 0.0601
21,CCAATACC,0.324 ± 0.0157
22,GATCCAGC,0.265 ± 0.0768
23,TGATACAA,0.337 ± 0.0251
24,TAAACTGA,0.158 ± 0.0427
25,GCATATCA,0.449 ± 0.0321
26,CGTTGATC,0.152 ± 0.0357

row,Sequence,binding signal [E-score]
1,GTATGACA,0.153 ± 0.0497
2,AAGAGGAT,0.212 ± 0.00759
3,ATACACTG,0.338 ± 0.00871
4,GTATCTTA,0.312 ± 0.0466
5,AATACTCT,0.257 ± 0.089
6,GATCGTAA,0.216 ± 0.0203
7,CCTATACG,0.153 ± 0.0436
8,GGCGTATA,0.179 ± 0.0032
9,GATCCATA,0.357 ± 0.0223
10,GCGGATAC,0.43 ± 0.00572
11,ACACCCGG,0.344 ± 0.043
12,ATACTAGA,0.218 ± 0.0317
13,ATCCAACA,0.293 ± 0.0336
14,GACACCGA,0.383 ± 0.0167
15,GAGGTATA,0.365 ± 0.0614
16,CCTATCCG,0.316 ± 0.0172
17,CCGGTATA,0.343 ± 0.0129
18,GCTACCCC,0.158 ± 0.092
19,ATACGCTC,0.245 ± 0.0572
20,ATATTTGA,0.173 ± 0.0606
21,GGTATCAC,0.497
22,AATACCTC,0.331 ± 0.0598
23,AGAATCCC,0.175 ± 0.0139
24,CCAGATCG,0.292 ± 0.0492
25,TAGTATCA,0.457 ± 0.0196
26,ATAGCATA,0.218 ± 0.00716

row,Sequence,binding signal [E-score]
1,ATCTGTCA,0.208 ± 0.00539
2,ACCCGTAT,0.391 ± 0.00477
3,CTATCCTC,0.282 ± 0.0379
4,CAGGTGTA,0.272 ± 0.00711
5,CCGAATCC,0.163 ± 0.0406
6,GTCTGATA,0.294 ± 0.0149
7,ATCTACAG,0.152 ± 0.023
8,AGCAATAC,0.298 ± 0.00343
9,CACGTATC,0.433 ± 0.00889
10,GATAGGTA,0.325 ± 0.00657
11,CGGATACC,0.476 ± 0.00619
12,ACACGATC,0.266 ± 0.019
13,CTTAGATC,0.158 ± 0.00598
14,GCAGGATA,0.329 ± 0.0306
15,AGGCGTAT,0.318 ± 0.00622
16,CATAATAC,0.34 ± 0.0222
17,CTGATCAC,0.204 ± 0.0353
18,ATACTGAG,0.286 ± 0.0205
19,ATCGTTGG,0.205 ± 0.01
20,GATATGTA,0.383 ± 0.0265
